From PubChem BioAssay
Shown are actives, neighbours in structure and some others; about 4.3% of the full set was active somewhere.
KKLEB cytotox = counter-screen for CF NF-kB inhibitors: cytotoxicity. KKLEB CF airway cells viability, ATPlite luminescence, overnight; hits give low values; cells stimulated with P. aeruginosa culture filtrate. activity change (cytotoxicity), % at 5 µM. hit rate 0.36% among 360,000. AID 602141;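 active = corrected activity change at or below -50% at 5 µM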
Peg3 prom inh = reduces Peg3 promoter-driven luciferase expression in HeLa. inhibition, % at 20 µM. AID 588405. HeLa PEG-Prom luciferase reporter, luminescence, overnight. hit rate 1.7% among 360,000;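 active = inhibition of at least 50% at 20 µM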
CHOP inh = blocks CHOP induction under ER stress; CHO-K1 CHOP-promoter luciferase, tunicamycin-induced, 15-18 h; inhibition, % at 10 µM; hit rate 3.8% among 220,000; AID 2732;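 active = compounds that reduced the stress-induced luciferase reporter signal by more than about 70% of percent inhibition, limit read from the data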
MITF TRPM1 inh = MITF TRPM1 promoter inhibition in SK-MEL-5 cells; SK-MEL-5 TRPM1 promoter luciferase, 24 h; inhibition, % at 12.5 µM; hit rate 0.83% among 330,000;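 active = mean inhibition across replicates of 60% or more, whatever share of single replicates reaches that level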
CF NFkB inh = blocks PAF-induced NF-kB reporter in cystic fibrosis cells; hit rate 0.86% among 360,000; inhibition, % at 5 µM; KKLEB NF-kB-GFP reporter, GFP fluorescence overnight; AID 588850;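 active = at least 50% inhibition at 5 µM, scaled per plate between neutral and stimulator controls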;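 note: PAF is a Pseudomonas aeruginosa culture filtrate used as stimulus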
HIF-2a inh = HIF-2a inhibition; hit rate 0.72% among 360,000; inhibition, % at 18.8 µM; 786-0 RCC cells HIF-2a reporter, luciferase luminescence, overnight;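 active = inhibition of the luminescence signal of 40% or more relative to plate controls, in a single-dose primary screen at 18.75 µM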
Mdm2 MdmX conf = confirmation of inhibitors of human Mdm2/MdmX interaction, set 2 | shares compounds with HIF-2a inh | SaOS-2 split-luciferase Mdm2/MdmX complementation, luminescence | inhibition, % at 8 µM | hit rate 99% among 740 | AID 504601;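 active = mean inhibition of the luminescence signal across two replicates at or above 26 percent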
Target sequence (O15151 whole entry, looked up): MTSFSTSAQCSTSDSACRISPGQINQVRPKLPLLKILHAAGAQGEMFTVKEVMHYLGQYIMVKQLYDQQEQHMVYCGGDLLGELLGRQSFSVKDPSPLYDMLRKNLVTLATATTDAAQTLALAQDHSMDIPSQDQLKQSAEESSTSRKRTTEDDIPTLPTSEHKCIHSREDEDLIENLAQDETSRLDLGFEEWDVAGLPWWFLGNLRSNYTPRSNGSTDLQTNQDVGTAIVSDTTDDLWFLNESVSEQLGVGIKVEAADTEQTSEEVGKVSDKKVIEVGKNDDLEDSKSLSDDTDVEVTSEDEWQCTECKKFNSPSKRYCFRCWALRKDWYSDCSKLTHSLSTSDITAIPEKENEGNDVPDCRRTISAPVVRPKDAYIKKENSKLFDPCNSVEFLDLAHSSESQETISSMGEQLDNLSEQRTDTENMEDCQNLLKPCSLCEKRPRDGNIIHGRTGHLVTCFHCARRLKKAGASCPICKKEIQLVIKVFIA
Target sequence (Q00987 whole entry, looked up): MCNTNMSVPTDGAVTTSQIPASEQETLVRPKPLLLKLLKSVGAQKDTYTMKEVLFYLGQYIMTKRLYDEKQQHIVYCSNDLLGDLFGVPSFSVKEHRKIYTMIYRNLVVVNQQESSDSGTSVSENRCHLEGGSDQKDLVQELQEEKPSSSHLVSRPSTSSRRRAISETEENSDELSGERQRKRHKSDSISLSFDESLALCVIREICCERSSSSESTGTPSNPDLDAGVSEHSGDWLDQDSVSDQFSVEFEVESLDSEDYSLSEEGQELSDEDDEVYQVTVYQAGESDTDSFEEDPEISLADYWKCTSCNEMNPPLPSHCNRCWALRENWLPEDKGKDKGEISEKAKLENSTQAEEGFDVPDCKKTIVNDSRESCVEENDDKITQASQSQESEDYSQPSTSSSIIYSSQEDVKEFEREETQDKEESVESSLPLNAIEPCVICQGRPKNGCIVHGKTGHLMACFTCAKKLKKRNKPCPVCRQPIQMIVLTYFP
HIF-2a inh conf = HIF-2a inhibition, single concentration confirmation | shares compounds with HIF-2a inh | 786-0 RCC cells, HIF-2a luciferase reporter luminescence, overnight | inhibition, % at 18.8 µM | hit rate 56% among 1,800;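 active = mean inhibition across four replicates of at least 40 percent at the single tested concentration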
HIF-1a cs = HIF-1a inhibition counter-screen for HIF-2a hits | shares compounds with HIF-2a inh | MiaPaCa-2 HIF-1a luciferase reporter, desferoxamine, overnight | inhibition, % at 18.8 µM | hit rate 72% among 1,800 | AID 651589;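 active = mean inhibition of the reporter signal across four replicates at the single tested dose of 50% or more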
Each line names hits and unclear results; the compound was inactive in the other large screens (follow-up assays come after a bar, where shown).

O=C1OC(O)c2cccc3cccc1c23 (stereo not given)	none (no result: CHOP inh, MITF TRPM1 inh)
CCCCN(CC)Cc1ccc(CNC(=S)Nc2ccc(C)cc2Cl)o1	HIF-2a inh 84 | HIF-2a inh conf 60 | HIF-1a cs 60
CC(C)C[C@H]1CNC(=S)N1CC1CCCN1C[C@H](Cc1ccc(O)cc1)N1C[C@H](Cc2ccccc2)N(CC2CCCCC2)C1=S (stereo not given in full)	none (no result: CHOP inh)
CSCCNC(=O)C1(C)CCN1C(=O)c1cc(C)n(C)n1 (stereo not given)	none (no result: CHOP inh, MITF TRPM1 inh)
CC(C)(C)NC(=O)CN1CCN(C(=O)CCl)CC1	none
Cc1ccc2sc(N(CCCN(C)C)C(=O)CCS(=O)(=O)c3ccccc3)nc2c1C	KKLEB cytotox -81.0, Peg3 prom inh 107.5, CF NFkB inh 91.8, HIF-2a inh 88.2 (no result: CHOP inh) | HIF-2a inh conf inactive | HIF-1a cs 77.5
COc1ccc(C=NNc2nc3ccccc3s2)cc1	none (no result: CHOP inh)
CC[C@@]1(O)C(=O)OCc2c1cc1n(c2=O)Cc2cc3c(N)cccc3nc2-1	Peg3 prom inh 72, MITF TRPM1 inh 80, CF NFkB inh 76 | Mdm2 MdmX conf 100
COc1ccc(Cl)cc1-c1cc(C(=O)Nc2ccc(C(C)(C)C)cc2)[nH]n1	none (no result: CHOP inh, MITF TRPM1 inh)
Oc1cc(O)cc(-c2cc3ccc(O)cc3o2)c1	HIF-2a inh 40 (no result: CHOP inh) | HIF-2a inh conf inactive | HIF-1a cs inactive
NC(=O)COC(=O)CCCSc1nc2ccccc2s1	HIF-2a inh 57 | HIF-2a inh conf 76 | HIF-1a cs inactive
O=C(Nc1ccccc1-c1nc2ccccc2[nH]1)c1ccc(N2C(=O)CCC2=O)cc1	HIF-2a inh 45 | HIF-2a inh conf inactive | HIF-1a cs inactive
Cc1[nH]n(-c2ccccc2)c(=O)c1/C=N/Nc1nncc(-c2ccccc2)n1	CHOP inh 77 | Mdm2 MdmX conf 84
O=[N+]([O-])c1nn(-c2ccc3c(c2)OCCO3)n(O)c1=Nc1ccccc1	Peg3 prom inh 76, CHOP inh 88, MITF TRPM1 inh 86, HIF-2a inh 82 | Mdm2 MdmX conf 95 | HIF-2a inh conf 90 | HIF-1a cs 100
CCN(c1ccccc1)S(=O)(=O)c1ccc(Cl)c(NC(=O)Nc2ccc(Cl)cc2C#N)c1	none | Mdm2 MdmX conf 103
Cc1cccc(NC(=O)CNC(=O)COc2cc(F)ccc2[N+](=O)[O-])c1C	none
COc1ccc(CC2NCCC3=CC(=O)CCC32)cc1O (stereo not given)	none (no result: CHOP inh)
S=C1SCN(Cc2cccnc2)CN1Cc1cccnc1	Peg3 prom inh 67 | Mdm2 MdmX conf 98
CC(=O)Nc1nc2cc3c(cc2s1)OCO3	none (no result: MITF TRPM1 inh)
CN(C)c1ccc(-c2ccnc3c2CC(C)(C(=O)NCc2ccco2)O3)cc1 (stereo not given)	none (no result: CHOP inh, MITF TRPM1 inh)
CS(=O)(=O)N1CCN(c2ccc(NC(=O)c3ccc([N+](=O)[O-])o3)cc2)CC1	KKLEB cytotox -65.0, Peg3 prom inh 103.7, MITF TRPM1 inh 74.8, CF NFkB inh 83.9, HIF-2a inh 79.0 | HIF-2a inh conf inactive | HIF-1a cs 57.3
COc1ccc(CN(C)C(=O)Cc2c[nH]c3ccccc23)cc1	none (no result: CHOP inh)
O=C(Nc1cccc(NC(=O)c2ccccc2Cl)c1)c1ccc([N+](=O)[O-])o1	Peg3 prom inh 97.7, MITF TRPM1 inh 76.8, CF NFkB inh 78.4, HIF-2a inh 61.0 (no result: CHOP inh) | HIF-2a inh conf inactive | HIF-1a cs 103.9
C(#CC12CC3CC(CC(C3)C1)C2)CN1CCOCC1	HIF-2a inh 40.8 | HIF-2a inh conf inactive | HIF-1a cs inactive
C#CCN(C[C@H]1[C@H](OC(=O)NCc2ccccc2F)[C@H](OC(=O)NCc2ccccc2F)C[C@H]2C(=O)N(c3ccccc3)C(=O)[C@@H]12)S(=O)(=O)c1ccc(C)cc1	none (no result: CHOP inh, MITF TRPM1 inh)
Cc1ccc(-c2cc(C(=O)N/N=C/c3ccccc3)n[nH]2)o1	none (no result: CHOP inh)
CC(C)(C)c1ccc(Oc2ccc(NC(=O)c3ccccc3C(=O)O)cn2)cc1	HIF-2a inh 56.0 (no result: MITF TRPM1 inh) | HIF-2a inh conf 51.0 | HIF-1a cs inactive
COc1ccc(C2=Nc3ccccc3N(C(=O)c3ccc(C(F)(F)F)cc3)C2C(=O)Nc2ccc3c(c2)OCCO3)cc1 (stereo not given)	none (no result: KKLEB cytotox, Peg3 prom inh, CHOP inh, MITF TRPM1 inh, CF NFkB inh)
CC(C)=CCCC(C)=CCN1C(=O)CN(C)C1=O	none (no result: CHOP inh, MITF TRPM1 inh)
